Test results: PubChem BioAssay AID652054 (National Center for Advancing Translational Sciences (NCATS), 2013)
Screen size: about 360,000 compounds; about 9,100 (2.5%) were called active. Inconclusive results (about 4%) are left out. The list comes from a sample in which actives are over-represented; it also holds similar structures and randomly drawn compounds. A number with no mark means an inactive call. Cut-off read from the data, not from the text of the source: active = max response below about -50%; inconclusive = no clear call, values can overlap the other calls; inactive = above that.

What follows are molecules tested against D(3) dopamine receptor (Homo sapiens) (UniProt P35462) (assay: qHTS of D3 Dopamine Receptor Antagonist: qHTS). Settings: D3R cells, DiscoveRx beta-arrestin luminescence, antagonist mode; active compounds read low.
In short: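 Cells expressing the human receptor were seeded at 1500 cells/well, incubated overnight at 37 degrees C in 5% CO2, then exposed to library compounds with dopamine controls for 90 minutes at 37 degrees C before luminescent detection.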
% is set by controls: 0 for no effect and ±100 for the full control effect.

D(3) dopamine receptor (Homo sapiens), sequence (P35462 whole entry, looked up): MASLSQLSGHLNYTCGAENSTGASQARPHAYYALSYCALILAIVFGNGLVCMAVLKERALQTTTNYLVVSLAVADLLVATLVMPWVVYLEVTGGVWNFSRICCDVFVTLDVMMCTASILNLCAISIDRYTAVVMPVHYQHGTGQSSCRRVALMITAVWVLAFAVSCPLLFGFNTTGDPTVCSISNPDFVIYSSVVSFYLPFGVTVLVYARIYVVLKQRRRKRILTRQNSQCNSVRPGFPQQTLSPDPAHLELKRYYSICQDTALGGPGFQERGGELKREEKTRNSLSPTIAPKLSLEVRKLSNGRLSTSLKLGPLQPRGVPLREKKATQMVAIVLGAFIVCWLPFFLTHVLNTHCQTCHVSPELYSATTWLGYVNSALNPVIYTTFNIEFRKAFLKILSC

In the case of `COc1ccc2c(c1)c(=Cc1ccc(N(C)C)cc1)c1cc(-c3ccccc3)[n+](C)n12`, the max response, negative = inhibition is reported as -65.2% (active).
For `CCCCN(CC)CCNC(=O)c1[nH]c(C)c(C(C)=O)c1C`, the max response, negative = inhibition was -58.3% (active).
In the case of `C=CS(=O)c1sc(Cl)c(N2CCOCC2)c1[N+](=O)[O-]` (centres undefined), the max response, negative = inhibition is reported as -84.2% (active).
`COc1ccc(CCC(C)N2CCc3ccccc3C2)cc1` (centres undefined) was tested, and the max response, negative = inhibition was -112% (active).
For `CCOc1ccc(-n2c(O)c(/C=N/Nc3nc(C)cc(C)n3)c3ccccc3c2=O)cc1`, the max response, negative = inhibition was -56.4% (active).

Point of comparison: `Cc1ccc(-n2c(O)c(C=Nc3ccc(S(=O)(=O)Nc4ncccn4)cc3)c3ccccc3c2=O)cc1C`, max response, negative = inhibition 1.71%. Against it:
- Cc1ccc(C(NC(=O)C2CCN(CCOc3ccc(Cl)cc3Cl)CC2)c2ccccn2)cc1 (centres undefined) — lower, -3.28%
- CC1=C(C(=O)N(C)C)CC(CC(=O)NCCc2ccccn2)C(=O)N1CCC1=CCCCC1 (centres undefined) — lower, -22.1%
- CCCCCNC(=O)C1C(=O)Nc2ccccc2C(=O)N1C(C)(C)C (centres undefined) — lower, -19.2%
- CC(=O)c1c(C)[nH]c(C(=O)NCc2ccc(C)cc2)c1C — lower, -6.75%
- CC(=O)c1c(C)[nH]c(C(=O)NCCCN2CCCC2)c1C — higher, 11.6%
- CC1(C(=O)NS(=O)(=O)C2CC2)CCCN(C(=O)CSc2ccccc2)C1 (centres undefined) — lower, 0%
- Cc1ccc(-c2nc3ccc(Br)cn3c2Cc2ccccc2C(F)(F)F)cc1 — lower, -15%
- CCOC(=O)C1=CC[C@@H](c2ccncc2)N(S(=O)(=O)c2ccc(C)cc2)C1 — lower, -4.07%
- CCCCNC(=O)c1nc(C2CCN(S(=O)(=O)c3ccc(F)c(F)c3)CC2)oc1-c1cccc(C(F)(F)F)c1 — higher, 7.15%
- C[C@H]1CN([C@@H](C)CO)C(=O)CCCn2nncc2CO[C@@H]1CN(C)Cc1ccc(Oc2ccccc2)cc1 — lower, -10.5%
- CC1(C(=O)NCc2ccco2)Cc2c(-c3ccc4c(c3)OCO4)ccnc2O1 (centres undefined) — higher, 5.33%
- CC(=O)NN=C(C)c1ccc(NC(=O)C2CC2)cc1 — higher, 3.77%
- COc1ccc(CN2CN(C(C)C)CSC2=S)cc1 — lower, -12.9%
- COc1ccc(NC(=O)C(=O)NCC(c2ccco2)N2CCc3ccccc3C2)cc1 (centres undefined) — higher, 6.38%
- O=C(OC1CC2CC1[C@H]1CCCCN1C2=O)N1CCOCC1 (some centres undefined) — higher, 3.81%
- O=C(C(=O)N1CCC(c2ccccc2)CC1)c1ccccc1 — higher, 11.8%
- CCN(CC)CCCN=Cc1c(O)n(-c2ccc(C)cc2)c(=O)c2ccccc12 — higher, 9.43%
- O=C(Nc1ccc2c(c1)OCCO2)C1c2ccccc2OCC(=O)N1Cc1ccccn1 (centres undefined) — higher, 33.3%
